What was measured:
Experiment in all cases: DAPPL (digital affinity profiling via proximity ligation, sequencing); 10 mM Tris-HCl pH 7.5, 50 mM NaCl, 1 mM DTT, 4% glycerol, room temperature, 30 min; GST-TFs on glutathione beads, 16-mer random dsDNA library, 0.1% formaldehyde crosslink after washing; high values mean tight binding
Conditions in all cases: protein: recombinant; tags: N-terminal GST; dsDNA, one strand shown
ELK1 = target: T1, ELK1 (Homo sapiens, UniProt P19419 1-428)
T1 sequence: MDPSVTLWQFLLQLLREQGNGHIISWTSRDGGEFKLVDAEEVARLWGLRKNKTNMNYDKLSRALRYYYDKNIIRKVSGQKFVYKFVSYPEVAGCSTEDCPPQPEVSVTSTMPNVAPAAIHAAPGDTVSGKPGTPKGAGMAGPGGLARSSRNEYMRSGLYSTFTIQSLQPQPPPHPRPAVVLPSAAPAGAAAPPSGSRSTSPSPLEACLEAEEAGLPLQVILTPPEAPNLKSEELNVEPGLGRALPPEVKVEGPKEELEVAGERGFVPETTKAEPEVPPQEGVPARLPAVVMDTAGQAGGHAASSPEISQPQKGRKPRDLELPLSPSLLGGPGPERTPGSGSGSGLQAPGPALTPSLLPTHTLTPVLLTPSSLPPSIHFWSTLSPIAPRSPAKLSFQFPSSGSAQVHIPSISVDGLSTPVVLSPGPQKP
Procedure, shortened: (§1)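 A tag-only sample was pooled with DNA-barcoded human transcription factors that had been expressed in yeast as GST fusions and captured on glutathione beads. The pools were incubated for 30 min at room temperature with 200 nmole of a random double-stranded 16-mer DNA library in Tris/NaCl/DTT/glycerol buffer, then washed, crosslinked with 0.1% formaldehyde, proximity-ligated (BsaI/T4 ligase, 1 h, 37 °C), PCR-amplified and sequenced on an Illumina NextSeq500. Binding signal is each hexamer's read frequency for a factor divided by its frequency for the tag-only sample.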

GABPA = target: T2, GABPA (Homo sapiens, UniProt Q06546 1-454)
T2 sequence: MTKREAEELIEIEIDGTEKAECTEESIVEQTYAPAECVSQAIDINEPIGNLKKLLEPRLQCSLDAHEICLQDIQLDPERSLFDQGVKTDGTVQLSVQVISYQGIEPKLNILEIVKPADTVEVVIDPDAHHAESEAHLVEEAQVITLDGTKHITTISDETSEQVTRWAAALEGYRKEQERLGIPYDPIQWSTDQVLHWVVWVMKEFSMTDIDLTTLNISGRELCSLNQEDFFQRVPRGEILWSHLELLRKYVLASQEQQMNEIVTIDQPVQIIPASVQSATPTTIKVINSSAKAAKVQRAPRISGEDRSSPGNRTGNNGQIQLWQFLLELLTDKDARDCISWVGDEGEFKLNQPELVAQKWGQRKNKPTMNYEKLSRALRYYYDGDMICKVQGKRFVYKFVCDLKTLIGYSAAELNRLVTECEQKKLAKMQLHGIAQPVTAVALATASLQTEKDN
Procedure, shortened: as §1

ERG = target: T3, ERG (Homo sapiens, UniProt P11308 1-479)
T3 sequence: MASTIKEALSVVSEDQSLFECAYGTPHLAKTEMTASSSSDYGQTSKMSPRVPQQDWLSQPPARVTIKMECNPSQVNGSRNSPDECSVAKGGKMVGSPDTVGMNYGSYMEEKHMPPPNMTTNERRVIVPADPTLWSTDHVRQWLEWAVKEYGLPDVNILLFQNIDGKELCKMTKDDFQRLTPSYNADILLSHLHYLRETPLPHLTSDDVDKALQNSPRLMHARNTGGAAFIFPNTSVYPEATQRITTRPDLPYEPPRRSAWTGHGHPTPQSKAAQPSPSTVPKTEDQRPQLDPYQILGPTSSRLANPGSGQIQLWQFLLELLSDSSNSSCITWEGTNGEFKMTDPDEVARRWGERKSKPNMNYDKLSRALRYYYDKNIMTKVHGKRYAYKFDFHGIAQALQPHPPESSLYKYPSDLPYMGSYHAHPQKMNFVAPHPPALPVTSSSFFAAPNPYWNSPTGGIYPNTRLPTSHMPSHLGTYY
Procedure, shortened: as §1

ELF1 = ELF1 (Homo sapiens, UniProt P32519 1-619)
Procedure, shortened: as §1

EHF = target: T4, EHF (Homo sapiens, UniProt Q9NZC4 1-300)
T4 sequence: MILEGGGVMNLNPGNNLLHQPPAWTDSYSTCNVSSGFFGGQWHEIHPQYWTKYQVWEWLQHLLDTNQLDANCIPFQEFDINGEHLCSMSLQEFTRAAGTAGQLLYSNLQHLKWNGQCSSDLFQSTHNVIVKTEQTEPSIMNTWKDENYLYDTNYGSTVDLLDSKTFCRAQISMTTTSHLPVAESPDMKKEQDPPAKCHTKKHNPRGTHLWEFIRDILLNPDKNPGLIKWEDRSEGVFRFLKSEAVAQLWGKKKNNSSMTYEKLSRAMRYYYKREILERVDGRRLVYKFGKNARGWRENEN
Procedure, shortened: as §1

SPIB = SPIB (Homo sapiens, UniProt Q01892 1-262)
Procedure, shortened: as §1

ETV5 = ETV5 (Homo sapiens, UniProt P41161 1-510)
Procedure, shortened: as §1

ELF4 = ELF4 (Homo sapiens, UniProt Q99607 1-663)
Procedure, shortened: as §1

ELK4 = target: T5, ELK4 (Homo sapiens, UniProt P28324-2 1-405)
T5 sequence: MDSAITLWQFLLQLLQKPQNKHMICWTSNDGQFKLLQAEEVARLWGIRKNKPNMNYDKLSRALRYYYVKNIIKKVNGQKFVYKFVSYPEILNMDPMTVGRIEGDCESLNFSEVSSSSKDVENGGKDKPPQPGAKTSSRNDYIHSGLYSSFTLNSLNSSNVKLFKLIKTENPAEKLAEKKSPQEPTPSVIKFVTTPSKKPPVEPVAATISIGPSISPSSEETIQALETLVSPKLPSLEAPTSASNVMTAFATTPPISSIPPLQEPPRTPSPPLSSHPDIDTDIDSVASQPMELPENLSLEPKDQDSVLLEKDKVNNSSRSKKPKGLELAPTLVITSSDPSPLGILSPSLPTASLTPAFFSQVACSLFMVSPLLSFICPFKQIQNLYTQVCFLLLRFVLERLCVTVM
Procedure, shortened: as §1

ETV2 = target: T6, ETV2 (Homo sapiens, UniProt O00321 1-342)
T6 sequence: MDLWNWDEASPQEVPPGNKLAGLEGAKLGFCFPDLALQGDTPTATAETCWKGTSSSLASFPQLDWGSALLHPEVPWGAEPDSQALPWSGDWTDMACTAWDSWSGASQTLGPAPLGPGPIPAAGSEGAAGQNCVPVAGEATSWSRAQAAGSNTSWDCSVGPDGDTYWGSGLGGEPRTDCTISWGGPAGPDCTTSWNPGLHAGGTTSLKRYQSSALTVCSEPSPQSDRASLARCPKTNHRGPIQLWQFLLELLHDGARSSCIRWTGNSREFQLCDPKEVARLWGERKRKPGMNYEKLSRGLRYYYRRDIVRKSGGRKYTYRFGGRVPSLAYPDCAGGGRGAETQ
Procedure, shortened: as §1

ELF3 = target: T7, ELF3 (Homo sapiens, UniProt P78545 1-371)
T7 sequence: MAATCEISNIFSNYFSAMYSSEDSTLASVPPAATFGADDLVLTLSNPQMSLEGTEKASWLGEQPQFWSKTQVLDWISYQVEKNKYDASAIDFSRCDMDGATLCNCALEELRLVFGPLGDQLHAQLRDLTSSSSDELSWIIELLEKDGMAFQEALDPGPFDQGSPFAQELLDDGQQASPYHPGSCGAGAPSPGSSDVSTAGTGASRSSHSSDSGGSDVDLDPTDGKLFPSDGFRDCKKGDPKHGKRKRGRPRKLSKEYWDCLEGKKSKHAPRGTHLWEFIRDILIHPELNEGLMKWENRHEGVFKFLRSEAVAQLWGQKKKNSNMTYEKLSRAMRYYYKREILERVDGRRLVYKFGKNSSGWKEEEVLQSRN
Procedure, shortened: as §1

ETV1 = ETV1 (Homo sapiens, UniProt P50549 1-477)
Procedure, shortened: as §1

ERF = target: T8, ERF (Homo sapiens, UniProt P50548 1-548)
T8 sequence: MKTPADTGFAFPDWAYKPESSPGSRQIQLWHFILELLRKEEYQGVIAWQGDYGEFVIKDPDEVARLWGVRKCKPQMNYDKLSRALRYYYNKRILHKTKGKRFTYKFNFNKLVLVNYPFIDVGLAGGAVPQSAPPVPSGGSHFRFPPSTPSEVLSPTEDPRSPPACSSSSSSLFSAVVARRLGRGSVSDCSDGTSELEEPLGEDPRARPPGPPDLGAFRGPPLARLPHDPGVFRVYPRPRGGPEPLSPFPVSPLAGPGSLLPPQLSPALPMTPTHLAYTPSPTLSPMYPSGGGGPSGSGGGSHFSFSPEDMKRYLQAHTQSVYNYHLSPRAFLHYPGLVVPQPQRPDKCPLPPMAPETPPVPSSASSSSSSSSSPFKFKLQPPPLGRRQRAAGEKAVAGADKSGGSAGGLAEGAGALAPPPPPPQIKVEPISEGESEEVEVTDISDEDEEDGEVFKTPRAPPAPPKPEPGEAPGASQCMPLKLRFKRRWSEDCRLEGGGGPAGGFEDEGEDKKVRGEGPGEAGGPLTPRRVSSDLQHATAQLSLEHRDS
Procedure, shortened: as §1

ETV3L = target: T9, ETV3L (Homo sapiens, UniProt Q6ZN32 1-361)
T9 sequence: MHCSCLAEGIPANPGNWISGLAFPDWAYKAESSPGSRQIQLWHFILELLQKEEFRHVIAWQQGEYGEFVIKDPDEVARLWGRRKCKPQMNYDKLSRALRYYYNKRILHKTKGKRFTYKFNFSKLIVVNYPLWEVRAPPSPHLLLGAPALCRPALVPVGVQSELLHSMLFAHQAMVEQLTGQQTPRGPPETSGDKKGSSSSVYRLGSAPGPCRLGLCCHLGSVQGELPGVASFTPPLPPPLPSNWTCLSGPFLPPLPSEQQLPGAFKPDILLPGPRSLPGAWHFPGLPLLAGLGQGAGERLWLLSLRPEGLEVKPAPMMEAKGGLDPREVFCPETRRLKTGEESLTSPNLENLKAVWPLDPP
Procedure, shortened: as §1

ETV7 = target: T10, ETV7 (Homo sapiens, UniProt Q9Y603 1-341)
T10 sequence: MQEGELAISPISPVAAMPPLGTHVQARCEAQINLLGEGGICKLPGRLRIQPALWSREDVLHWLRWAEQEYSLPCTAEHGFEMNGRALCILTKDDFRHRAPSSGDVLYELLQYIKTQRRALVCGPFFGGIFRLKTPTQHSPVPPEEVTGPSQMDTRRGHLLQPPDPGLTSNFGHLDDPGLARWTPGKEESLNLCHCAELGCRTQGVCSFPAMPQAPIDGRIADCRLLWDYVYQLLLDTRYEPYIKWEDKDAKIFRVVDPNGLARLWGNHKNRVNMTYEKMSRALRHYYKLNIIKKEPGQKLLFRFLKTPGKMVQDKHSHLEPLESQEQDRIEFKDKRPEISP
Procedure, shortened: as §1

ETV3 = target: T11, ETV3 (Homo sapiens, UniProt P41162-2 1-143)
T11 sequence: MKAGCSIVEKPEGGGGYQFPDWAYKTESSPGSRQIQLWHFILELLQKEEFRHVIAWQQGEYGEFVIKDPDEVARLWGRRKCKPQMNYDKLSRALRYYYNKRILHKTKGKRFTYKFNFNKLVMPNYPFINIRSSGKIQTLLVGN
Procedure, shortened: as §1

ETV6 = ETV6 (Homo sapiens, UniProt P41212 1-452)
Procedure, shortened: as §1

ELF1, sequence (P32519 whole entry): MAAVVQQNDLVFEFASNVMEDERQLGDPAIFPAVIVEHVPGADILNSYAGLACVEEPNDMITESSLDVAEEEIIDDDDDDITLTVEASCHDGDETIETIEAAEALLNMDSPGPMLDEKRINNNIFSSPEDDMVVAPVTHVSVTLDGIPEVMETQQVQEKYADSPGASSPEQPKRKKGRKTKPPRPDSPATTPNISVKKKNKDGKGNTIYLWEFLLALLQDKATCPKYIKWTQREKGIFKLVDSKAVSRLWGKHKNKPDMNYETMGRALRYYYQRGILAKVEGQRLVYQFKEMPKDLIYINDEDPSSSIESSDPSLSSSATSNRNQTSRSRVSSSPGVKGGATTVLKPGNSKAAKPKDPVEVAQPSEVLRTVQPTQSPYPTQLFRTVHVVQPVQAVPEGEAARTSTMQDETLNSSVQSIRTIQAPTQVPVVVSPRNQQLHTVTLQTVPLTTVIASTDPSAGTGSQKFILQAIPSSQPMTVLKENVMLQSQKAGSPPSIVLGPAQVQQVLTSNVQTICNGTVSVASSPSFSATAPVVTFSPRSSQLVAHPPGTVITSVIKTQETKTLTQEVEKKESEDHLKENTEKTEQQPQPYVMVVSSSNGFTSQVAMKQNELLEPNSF
SPIB, sequence (Q01892 whole entry): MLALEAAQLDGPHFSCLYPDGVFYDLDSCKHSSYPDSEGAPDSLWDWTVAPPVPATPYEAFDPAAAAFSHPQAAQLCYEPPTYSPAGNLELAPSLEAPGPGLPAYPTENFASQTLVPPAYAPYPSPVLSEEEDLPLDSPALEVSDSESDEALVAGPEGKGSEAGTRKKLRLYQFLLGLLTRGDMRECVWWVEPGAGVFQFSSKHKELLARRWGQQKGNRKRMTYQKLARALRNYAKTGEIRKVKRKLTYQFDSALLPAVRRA
ETV6, sequence (P41212 whole entry): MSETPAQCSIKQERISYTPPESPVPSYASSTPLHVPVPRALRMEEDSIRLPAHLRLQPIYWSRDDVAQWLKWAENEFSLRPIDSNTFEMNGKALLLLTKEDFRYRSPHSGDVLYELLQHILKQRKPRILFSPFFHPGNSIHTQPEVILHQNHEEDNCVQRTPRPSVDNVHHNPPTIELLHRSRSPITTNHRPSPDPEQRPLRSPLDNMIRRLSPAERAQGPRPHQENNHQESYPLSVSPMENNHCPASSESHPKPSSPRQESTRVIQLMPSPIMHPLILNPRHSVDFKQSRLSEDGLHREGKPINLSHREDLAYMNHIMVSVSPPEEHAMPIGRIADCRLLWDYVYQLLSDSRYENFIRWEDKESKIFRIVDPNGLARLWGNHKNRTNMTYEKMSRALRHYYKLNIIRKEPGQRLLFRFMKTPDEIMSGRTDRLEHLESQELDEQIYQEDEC
ETV1, sequence (P50549 whole entry): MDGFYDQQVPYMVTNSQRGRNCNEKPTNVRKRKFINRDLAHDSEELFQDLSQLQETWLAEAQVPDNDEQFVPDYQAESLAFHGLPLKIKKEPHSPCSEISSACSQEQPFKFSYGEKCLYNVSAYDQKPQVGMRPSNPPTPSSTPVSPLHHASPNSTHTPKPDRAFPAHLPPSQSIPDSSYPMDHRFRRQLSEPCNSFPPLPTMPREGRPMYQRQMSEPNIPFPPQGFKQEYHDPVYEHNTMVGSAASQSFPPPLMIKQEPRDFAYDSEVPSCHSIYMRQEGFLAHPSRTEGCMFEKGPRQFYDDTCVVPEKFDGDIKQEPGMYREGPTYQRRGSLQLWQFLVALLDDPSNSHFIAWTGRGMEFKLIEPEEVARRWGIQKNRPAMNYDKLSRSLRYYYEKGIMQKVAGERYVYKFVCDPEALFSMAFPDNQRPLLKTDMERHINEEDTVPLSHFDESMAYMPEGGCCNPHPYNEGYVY
ETV5, sequence (P41161 whole entry): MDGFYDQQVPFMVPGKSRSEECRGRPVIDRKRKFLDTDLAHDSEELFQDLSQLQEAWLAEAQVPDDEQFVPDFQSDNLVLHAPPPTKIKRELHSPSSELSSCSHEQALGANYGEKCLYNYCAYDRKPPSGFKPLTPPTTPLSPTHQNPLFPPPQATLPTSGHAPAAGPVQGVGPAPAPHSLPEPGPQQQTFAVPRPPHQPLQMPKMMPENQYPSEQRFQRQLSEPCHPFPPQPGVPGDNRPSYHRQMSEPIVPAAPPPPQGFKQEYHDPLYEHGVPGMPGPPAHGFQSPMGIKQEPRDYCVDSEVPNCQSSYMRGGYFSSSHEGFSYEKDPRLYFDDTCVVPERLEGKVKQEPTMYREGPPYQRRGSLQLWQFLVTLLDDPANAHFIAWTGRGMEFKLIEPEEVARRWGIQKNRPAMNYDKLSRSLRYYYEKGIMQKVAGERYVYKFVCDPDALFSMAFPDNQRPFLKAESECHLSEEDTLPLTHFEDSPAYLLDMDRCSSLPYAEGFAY
ELF4, sequence (Q99607 whole entry): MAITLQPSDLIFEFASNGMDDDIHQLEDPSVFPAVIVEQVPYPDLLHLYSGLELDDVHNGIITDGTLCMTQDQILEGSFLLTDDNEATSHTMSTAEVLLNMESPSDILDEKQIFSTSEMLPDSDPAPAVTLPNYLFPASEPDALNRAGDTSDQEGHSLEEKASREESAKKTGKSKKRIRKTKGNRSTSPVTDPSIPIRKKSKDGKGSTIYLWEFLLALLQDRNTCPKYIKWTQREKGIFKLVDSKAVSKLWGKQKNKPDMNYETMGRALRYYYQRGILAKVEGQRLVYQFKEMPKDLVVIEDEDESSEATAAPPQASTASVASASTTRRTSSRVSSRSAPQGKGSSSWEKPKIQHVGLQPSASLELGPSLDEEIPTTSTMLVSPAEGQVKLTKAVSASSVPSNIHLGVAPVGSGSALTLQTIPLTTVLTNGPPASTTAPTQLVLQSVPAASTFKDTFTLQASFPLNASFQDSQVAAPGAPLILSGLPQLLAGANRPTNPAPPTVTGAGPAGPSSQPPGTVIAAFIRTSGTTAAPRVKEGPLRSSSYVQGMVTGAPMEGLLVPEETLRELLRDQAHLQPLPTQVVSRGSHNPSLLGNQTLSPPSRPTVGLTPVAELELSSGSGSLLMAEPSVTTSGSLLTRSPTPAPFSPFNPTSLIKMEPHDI

CGTAGC
binding signal (ELK1): 1.07 fold enrichment (6-mer frequency, TF over GST control)
binding signal (GABPA): 1.08 fold enrichment (6-mer frequency, TF over GST control)
binding signal (ERG): 1.04 fold enrichment (6-mer frequency, TF over GST control)
binding signal (ELF1): 1.1 fold enrichment (6-mer frequency, TF over GST control)
binding signal (EHF): 1.05 fold enrichment (6-mer frequency, TF over GST control)
binding signal (SPIB): 1.07 fold enrichment (6-mer frequency, TF over GST control)
binding signal (ETV5): 1.08 fold enrichment (6-mer frequency, TF over GST control)
binding signal (ELF4): 1.07 fold enrichment (6-mer frequency, TF over GST control)
binding signal (ELK4): 1.23 fold enrichment (6-mer frequency, TF over GST control)
binding signal (ETV2): 1.03 fold enrichment (6-mer frequency, TF over GST control)
binding signal (ELF3): 1.12 fold enrichment (6-mer frequency, TF over GST control)
binding signal (ETV1): 1.15 fold enrichment (6-mer frequency, TF over GST control)
binding signal (ERF): 1.03 fold enrichment (6-mer frequency, TF over GST control)
binding signal (ETV3L): 1.09 fold enrichment (6-mer frequency, TF over GST control)
binding signal (ETV7): 1.09 fold enrichment (6-mer frequency, TF over GST control)
binding signal (ETV3): 1.04 fold enrichment (6-mer frequency, TF over GST control)
binding signal (ETV6): 1.1 fold enrichment (6-mer frequency, TF over GST control)
